From PubChem
Mcl1 Bid PPI: disrupts binding of human Mcl-1 to Bid peptide; TR-FRET Mcl-1/Bid-Dy647 peptide binding, 1536-well; inhibition, % at 21.7 µM; AID 1021; Q07820; actives 0.97% (n = 220,000);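 active = compounds that cut the binding signal by more than half at the single screening dose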;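 also: His-tagged Mcl-1 with europium anti-His antibody binding Bid BH3 peptide; 0% = Mcl-1 plus peptide wells and 100% = peptide-only wells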
Target sequence (Q07820 whole entry, looked up): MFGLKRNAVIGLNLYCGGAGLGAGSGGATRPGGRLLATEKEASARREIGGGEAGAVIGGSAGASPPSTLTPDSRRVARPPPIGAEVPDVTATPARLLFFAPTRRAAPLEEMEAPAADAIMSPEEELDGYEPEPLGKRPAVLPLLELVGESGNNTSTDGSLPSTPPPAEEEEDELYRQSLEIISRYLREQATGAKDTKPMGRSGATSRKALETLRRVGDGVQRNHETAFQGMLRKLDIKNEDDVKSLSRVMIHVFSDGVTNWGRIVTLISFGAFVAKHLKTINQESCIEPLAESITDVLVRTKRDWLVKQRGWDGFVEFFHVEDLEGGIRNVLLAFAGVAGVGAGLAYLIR
NCF1 inh: inhibitors of human p47phox binding. P14598. p47phox/p22phox peptide binding, fluorescence polarization, 2 h. inhibition, % at 24.7 µM. actives 0.53% (n = 220,000). AID 1274;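 also: 0% = p47phox with labelled peptide and 100% = labelled peptide alone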
Target sequence (P14598 whole entry, looked up): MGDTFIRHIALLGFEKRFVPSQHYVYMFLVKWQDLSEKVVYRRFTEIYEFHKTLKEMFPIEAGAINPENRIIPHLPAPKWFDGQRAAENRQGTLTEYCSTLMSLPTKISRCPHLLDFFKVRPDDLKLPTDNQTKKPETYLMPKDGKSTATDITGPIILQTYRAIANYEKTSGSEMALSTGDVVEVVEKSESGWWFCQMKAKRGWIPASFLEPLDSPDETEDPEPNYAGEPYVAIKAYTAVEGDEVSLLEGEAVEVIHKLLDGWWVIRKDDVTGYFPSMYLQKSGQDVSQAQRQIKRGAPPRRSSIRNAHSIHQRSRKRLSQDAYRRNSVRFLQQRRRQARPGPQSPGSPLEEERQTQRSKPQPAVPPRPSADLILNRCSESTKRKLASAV
Mcl1-Noxa inh: Mcl-1/Noxa interaction inhibition; inhibition, % at 21.7 µM; TR-FRET Mcl-1/Noxa peptide binding, 2 h; actives 1.5% (n = 220,000); Q07820;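 active = compounds that cut the protein-peptide binding signal by more than 50% relative to plate controls in a single-dose test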;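 also: His-tagged Mcl-1 with rhodamine Noxa BH3 peptide and terbium anti-His antibody; 0% = Mcl-1 plus Noxa peptide wells and 100% = peptide-only wells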
14-3-3 Bad PPI: disrupts binding of bovine 14-3-3 zeta to phospho-Bad peptide. actives 0.71% (n = 220,000). TR-FRET 14-3-3zeta/Dy647-pBad peptide displacement, 1 h. P63103. inhibition, % at 21.7 µM. AID 781;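 active = inhibition above about 70%, limit read from the data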;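 also: 0% = full 14-3-3 plus peptide FRET controls and 100% = background without 14-3-3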
Mcl-1 Bim block: human Bim-Mcl-1 interaction inhibition | Q07820 | Bead-based flow cytometry, Bim peptide-Mcl-1 binding | actives 0.1% (n = 190,000) | inhibition, % at 10 µM; in the data active = inhibition above about 40%;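 also: 0% = no compound tracer wells and 100% = peptide blocker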
eIF4E 4G PPI: inhibitors of eIF4E and eIF4G interaction in translation initiation. inhibition, % at 21.7 µM. TR-FRET eIF4E-eIF4GI(517-606) binding, 2 h. actives 0.37% (n = 220,000). P63073+Q04637;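 also: 0% = full FRET control wells and 100% = background wells lacking eIF4GI fragment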
* hit, by the source's call; [ ] = remark or other dose. A selection: hits, their analogues and other compounds. The true share with any hit is near 3.4%.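 The calls were made as follows, unless noted: active = inhibition above about 30% (limit read from the data); inactive = the rest.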

For FC(F)(F)c1ccc(C2NCCc3sccc32)cc1 (stereo not given) the results were Mcl1 Bid PPI -12.4, NCF1 inh -6.1, Mcl1-Noxa inh 8.8, 14-3-3 Bad PPI -13.8, Mcl-1 Bim block -3.0 and eIF4E 4G PPI 2.7.
Screening CCCCN(C(=O)CSc1nnc(-c2ccccc2OC)n1C)c1c(N)n(Cc2ccccc2)c(=O)[nH]c1=O returned Mcl1 Bid PPI -21.8, NCF1 inh -7.3, Mcl1-Noxa inh 28.5, 14-3-3 Bad PPI 5.1, Mcl-1 Bim block -1.0 and eIF4E 4G PPI 1.2.
`CCNc1ccc(C(=O)OCC(=O)NCc2ccc(C)cc2)cc1[N+](=O)[O-]` gave Mcl1 Bid PPI -12.2, NCF1 inh -4.8, Mcl1-Noxa inh -1.6, 14-3-3 Bad PPI 5.1, Mcl-1 Bim block -5.0 and eIF4E 4G PPI 2.5.
For Cc1c2cnn(CC(=O)Nc3c(F)c(F)cc(F)c3F)c(=O)c2c(C)n1Cc1ccccc1F the results were Mcl1 Bid PPI -57.2, NCF1 inh -59.7, Mcl1-Noxa inh 48.8, 14-3-3 Bad PPI 16.7, Mcl-1 Bim block -6.0 and eIF4E 4G PPI 31.8*.
`CCC(CC)C(=O)Nc1cccc(C(=O)Nc2ccc(S(N)(=O)=O)cc2)c1` gave Mcl1 Bid PPI -39.0, NCF1 inh -0.7, Mcl1-Noxa inh -1.0, 14-3-3 Bad PPI -2.0, Mcl-1 Bim block 0.0 and eIF4E 4G PPI -0.7.
`COc1ccc(N2Cc3ccccc3C2=NC(=O)c2cncc(Br)c2)cc1` gave Mcl1 Bid PPI -38.8, NCF1 inh -16.9, Mcl1-Noxa inh 1.9, 14-3-3 Bad PPI -6.8, Mcl-1 Bim block -1.0 and eIF4E 4G PPI -0.4.
`N#CCSc1nc2cc(C(=O)N3CCC(C(N)=O)CC3)ccc2c2nc3ccccc3n12` gave Mcl1 Bid PPI 2.4, NCF1 inh 3.2, Mcl1-Noxa inh 51.4*, 14-3-3 Bad PPI 18.0, Mcl-1 Bim block 0.0 and eIF4E 4G PPI -0.9.
Screening O=C(COC(=O)C1CCCCC1)Nc1cc([N+](=O)[O-])ccc1F returned Mcl1 Bid PPI -10.6, NCF1 inh -10.5, Mcl1-Noxa inh 4.7, 14-3-3 Bad PPI -5.7, Mcl-1 Bim block 1.0 and eIF4E 4G PPI -2.1.
Screening CCOc1ccccc1NC(=O)C(=O)N/N=C/c1cc(Br)ccc1O returned Mcl1 Bid PPI -80.5, NCF1 inh -25.2, Mcl1-Noxa inh 18.0, 14-3-3 Bad PPI -10.9, Mcl-1 Bim block 1.0 and eIF4E 4G PPI -0.1.
For Cc1onc(-c2ccccc2)c1C(=O)NNC(=S)NC(=O)c1ccc2c(c1)OCO2 the results were Mcl1 Bid PPI -131.7, NCF1 inh -10.8, Mcl1-Noxa inh -63.7, 14-3-3 Bad PPI -8.3 and eIF4E 4G PPI 0.5.
C/C=C/c1ccc(OCCCCn2cncn2)c(OC)c1 was read as Mcl1 Bid PPI 56.8*, NCF1 inh 2.6, Mcl1-Noxa inh 23.4, 14-3-3 Bad PPI 75.4*, Mcl-1 Bim block -2.0 and eIF4E 4G PPI -7.6.
`CCOc1ccc(NC(=O)Cn2nnc3c(cnn3-c3ccc(F)cc3)c2=O)cc1` gave Mcl1 Bid PPI -5.8, NCF1 inh -7.4, Mcl1-Noxa inh -5.4, 14-3-3 Bad PPI 7.5, Mcl-1 Bim block 0.0 and eIF4E 4G PPI -2.5.
Screening COc1cc2c(c(OC)c1OC)CCc1cnoc1-2 returned Mcl1 Bid PPI -60.3, NCF1 inh -13.6, Mcl1-Noxa inh -20.0, 14-3-3 Bad PPI -3.8 and eIF4E 4G PPI 1.1.
For Nc1c(C(=O)Nc2ccc(F)cc2)sc2nc(-c3ccco3)ccc12 the results were Mcl1 Bid PPI 90.8*, NCF1 inh 3.1, Mcl1-Noxa inh 98.4*, 14-3-3 Bad PPI 1.9, Mcl-1 Bim block 11.0 and eIF4E 4G PPI 6.1.
CCOC(=O)C1CCCN(C(=O)Cn2sc3nc(C)cc(C)c3c2=O)C1 (stereo not given) was read as Mcl1 Bid PPI -22.4, NCF1 inh -10.5, Mcl1-Noxa inh 56.5*, 14-3-3 Bad PPI 0.2, Mcl-1 Bim block -5.0 and eIF4E 4G PPI -3.5.
For Nc1nc(N2CCCCC2)nc(N(c2ccccc2)c2ccccc2)n1 the results were Mcl1 Bid PPI -12.7, NCF1 inh -7.2, Mcl1-Noxa inh 7.5, 14-3-3 Bad PPI -1.8, Mcl-1 Bim block 1.0 and eIF4E 4G PPI -4.3.
COc1ccc(N)c2c1OCCC2=O was read as Mcl1 Bid PPI -63.9, NCF1 inh -2.2, Mcl1-Noxa inh 57.1*, 14-3-3 Bad PPI -4.7, Mcl-1 Bim block -2.0 and eIF4E 4G PPI -0.7.
`C/C(=N/NC(=O)C(O)(c1ccccc1)c1ccccc1)c1ccc([N+](=O)[O-])o1` gave Mcl1 Bid PPI -13.6, NCF1 inh -9.0, Mcl1-Noxa inh 3.7, 14-3-3 Bad PPI 4.1, Mcl-1 Bim block 0.0 and eIF4E 4G PPI 1.5.
Screening COc1ccc2nc(Nc3nc(CSc4nc5ccccc5[nH]4)cc(=O)[nH]3)nc(C)c2c1 returned Mcl1 Bid PPI 55.8*, NCF1 inh -27.4, Mcl1-Noxa inh -112.5, 14-3-3 Bad PPI 2.1, Mcl-1 Bim block -4.0 and eIF4E 4G PPI -5.5.
Screening O=C(N=Nc1c(O)[nH]c2ccc(Br)cc12)c1cc(-c2cccs2)nc2ccccc12 returned Mcl1 Bid PPI 75.2*, NCF1 inh 59.8*, Mcl1-Noxa inh 68.2*, 14-3-3 Bad PPI 86.4*, Mcl-1 Bim block -2.0 and eIF4E 4G PPI 12.0.
Screening COc1ccc(-n2c(Cc3ccccc3)nnc2SCc2ccc([N+](=O)[O-])cc2)cc1 returned Mcl1 Bid PPI -24.5, NCF1 inh -0.2, Mcl1-Noxa inh 28.7, 14-3-3 Bad PPI -10.5, Mcl-1 Bim block -1.0 and eIF4E 4G PPI 16.1.
For O=C(COC(=O)c1ccc(Cl)nc1)Nc1ncc(Cl)cc1Cl the results were Mcl1 Bid PPI -38.7, NCF1 inh -2.1, Mcl1-Noxa inh 0.4, 14-3-3 Bad PPI 1.1, Mcl-1 Bim block 0.0 and eIF4E 4G PPI 4.7.
For O=C1c2ccccc2C(=O)N1/N=C/c1ccc(O)c(O)c1O the results were Mcl1 Bid PPI -92.9, NCF1 inh -3.4, Mcl1-Noxa inh 100.0*, 14-3-3 Bad PPI 49.7 and eIF4E 4G PPI 98.4*.
`Nc1nc(NC(=O)c2cccs2)nn1-c1ccccc1` gave Mcl1 Bid PPI 18.0, NCF1 inh -5.4, Mcl1-Noxa inh 1.5, 14-3-3 Bad PPI 82.5*, Mcl-1 Bim block 0.0 and eIF4E 4G PPI 5.0.
`CCCCCCC(=O)Nc1ccc(C(=O)N2CCCC2)cc1` gave Mcl1 Bid PPI -13.4, NCF1 inh -8.8, Mcl1-Noxa inh 10.2, 14-3-3 Bad PPI 5.2, Mcl-1 Bim block -2.0 and eIF4E 4G PPI 3.3.
For CCOC(=O)Cn1c(=O)oc2cc(S(=O)(=O)NCCC(C)C)ccc21 the results were Mcl1 Bid PPI -13.2, NCF1 inh 3.8, Mcl1-Noxa inh 17.6, 14-3-3 Bad PPI -1.9, Mcl-1 Bim block -1.0 and eIF4E 4G PPI 0.2.
`COc1ccc2[nH]c3c(=O)n(CCCCC(=O)NCCC(C)C)c(=S)[nH]c3c2c1` gave Mcl1 Bid PPI -33.6, NCF1 inh 11.9, Mcl1-Noxa inh 19.9, 14-3-3 Bad PPI -2.9, Mcl-1 Bim block -2.0 and eIF4E 4G PPI -1.2.
